The text below walks through data of PubChem BioAssay (NCATS).

A short description of assay [1]: qHTS assay for small molecule antagonists of peroxisome proliferator-activated receptor delta signaling (AID 588535; active = well fitted inhibition curve with a large enough effect in the signal ratio, with a control signal flat, not every such curve was filed as active; the % refers to the signal ratio;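 for max response: cells co-treated with a PPAR-delta agonist as stimulator during compound exposure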). As to conditions: HEK293T PPARd-UAS-bla, beta-lactamase FRET ratio, 18 h; 460 nm channel. In outline:
(§1)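 Beta-lactamase reporter read-out (405 nm excitation, 460/530 nm emission) after CCF4 loading for 2 hrs at RT. HEK293T PPAR-delta-UAS-bla cells, 2% charcoal/dextran FBS, compounds for 18 hrs at 37 C. Hill fit gave IC50 and efficacy.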
In general terms: In qHTS, concentration-response curves come from the screen itself.

Assay [2] addresses Peroxisome proliferator-activated receptor delta (Homo sapiens) (UniProt Q03181). Described as above. As to conditions: HEK293T PPARd-UAS-bla, beta-lactamase FRET ratio, 18 h; series mostly up to 76.7 µM. A digest of the protocol:
as §1

In assay [3] the target is Peroxisome proliferator-activated receptor gamma (Homo sapiens) (UniProt P37231). Put plainly: qHTS assay for small molecule agonists of peroxisome proliferator-activated receptor gamma signaling (AID 588536; active = well fitted curve in the direction sought with a large enough effect in the signal ratio, with a control signal flat, not every such curve was filed as active; the % refers to the signal ratio;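 note: 0% = DMSO basal wells and 100% = rosiglitazone at 2 µM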). The note with it: HEK293 PPARg-UAS-bla, beta-lactamase ratio, 16 h, percent of rosiglitazone response, DMSO as zero; series mostly up to 76.7 µM. A digest of the protocol:
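Using GeneBLAzer HEK293 cells, response was quantified by CCF4 fluorescence and normalized between basal DMSO (0%) and rosiglitazone 2 uM (100%); curves yielded half-maximal stimulation concentration and efficacy.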

Assay [4] can be described thus: qHTS assay for small molecule agonists of retinoid X receptor alpha signaling (AID 588544; calls by dose curve;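 for activation: 0% = DMSO basal wells and 100% = reference agonist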). The note with it: HEK293T RXRa-UAS-bla, beta-lactamase reporter, 18 h; 530 nm emission.
Assay [5] deals with Retinoic acid receptor RXR-alpha (Homo sapiens) (UniProt P19793). The description is as above. The note with it: HEK293T RXRa-UAS-bla, beta-lactamase reporter, 18 h; series mostly up to 76.7 µM.
In assay [6] the target is Thyroid hormone receptor beta (Homo sapiens) (UniProt P10828). The assay is described as follows: qHTS assay for small molecule agonists of thyroid hormone receptor beta signaling (AID 588545; calls by dose curve). As to conditions: TR-UAS-bla GripTite HEK 293, beta-lactamase ratio, agonist mode, 18 h; series mostly up to 76.7 µM. In outline:
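Agonist activity was read as beta-lactamase CCF4 fluorescence (405 ex, 460/530 em), scaled between DMSO (0%) and 10 nM T3 (100%), then Hill-fitted for EC50 and efficacy. HEK 293 TR-UAS-bla cells in 2% charcoal/dextran FBS medium were exposed 18 h at 37 C.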

Assay [7] is described as follows: qHTS assay for small molecule antagonists of retinoid X receptor alpha signaling (AID 588546; active = well fitted inhibition curve with a large enough effect in the signal ratio, with a control signal flat, not every such curve was filed as active; the % refers to the signal ratio;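 note: cells stimulated with 9-cis-retinoic acid as agonist; % is set by controls: 0 for no effect and ±100 for the full control effect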). As to conditions: HEK293T RXRa-UAS-bla, beta-lactamase ratio, antagonist mode; measured here: W530 green channel, cytotoxicity proxy. In outline:
(§2)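 Beta-lactamase reporter inhibition, read as CCF4 fluorescence ratio (ex 405, em 460/530 nm) after 2 h at RT. HEK293T UAS-bla cells, 2500/well, were stimulated with 9-cis-RA at 500 or 100 nM final alongside test compound for 18 h at 37 C.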

Assay [8] has as its target Retinoic acid receptor RXR-alpha (Homo sapiens) (UniProt P19793). The assay is described as above. The note with it: HEK293T RXRa-UAS-bla, beta-lactamase ratio, antagonist mode. In outline: as §2
Assay [9] can be described thus: qHTS assay for environmental chemicals that activate the Aryl hydrocarbon Receptor (AhR) signaling pathway (AID 651777). Note: % of control where 0% means no effect; nearly all actives have a fitted effect of over 15% in size. The note with it: 1A2-DRE human hepatoma cells, luciferase, 24 h; activation: stronger effect = higher value. In outline:
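Reporter gene assay: hepatoma cells with DRE/CYP1A2-luciferase, 24 hr compound incubation at 37 C, 5% CO2, luminescence after One-Glo (30 min, RT).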

Assay [10] concerns the target Peroxisome proliferator-activated receptor alpha (Homo sapiens) (UniProt Q07869). The assay is described as follows: qHTS assay for small molecule agonists of the peroxisome proliferator-activated receptor alpha (PPARalpha) signaling pathway (AID 651778). Note: % of control where 0% means no effect. As to conditions: PathHunter PPARalpha complementation, chemiluminescence, 6 h; max response: stronger effect = higher value. A digest of the protocol: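 Enzyme-fragment complementation assay in which ligand-bound PPARalpha translocates and forms an active enzyme that generates chemiluminescence. Cells were plated overnight, exposed to compound for 6 hr at 37 C, and then given detection reagent for 60 min at room temperature.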

Assay [11] in a line: qHTS assay for small molecule agonists of the antioxidant response element (ARE) signaling pathway measured by Nrf2-dependant transcriptional activity (AID 720636; active = well fitted curve in the direction sought with a large enough effect in the repeat runs; an effect the other way counts as inactive or inconclusive; note: % of control where 0% means no effect). As to conditions: ARE-luc HepG2, Nrf2 luciferase reporter, 16 h; series mostly up to 92.4 µM. In outline: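 Nrf2-dependent transcription is measured in ARE-luc HepG2 cells: compound is applied for 16 hr at 37 C after a 6 hr attachment period, and luciferase activity is quantified by luminescence using ONE-Glo.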

A short description of assay [12]: qHTS assay for cell viability of HEK293 cells (AID 743288). Note: % is set by controls: 0 for no effect and ±100 for the full control effect; nearly all actives have a fitted effect of over 50% in size. The note with it: ATP luminescence (CellTiter-Glo), 18 h; max response: stronger effect = lower value. A digest of the protocol:
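Readout is luciferase-coupled ATP content (CellTiter-Glo luminescence, 30 min room temperature) as a measure of metabolically competent cells. Parental HEK293 cells were plated 5 h or more before compound addition, then treated 18 h at 37 C.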

Assay [13] is described as follows: qHTS assay for cell viability of the p53RE-bla HCT-116 cell line (AID 743292). Note: % is set by controls: 0 for no effect and ±100 for the full control effect; nearly all actives have a fitted effect of over 55% in size. The note with it: p53RE-bla HCT-116 viability, ATP luminescence, 16 h; series mostly up to 95 µM. In outline: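 ATP-based luminescence, 16 h compound exposure at 37 C, p53RE-bla HCT-116 cells at 4,000/well.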
In assay [14] the target is Nuclear receptor subfamily 1 group I member 2 (Rattus norvegicus) (UniProt Q9R1A7). The assay is described as follows: qHTS assay for small molecule activators of the rat pregnane X receptor (rPXR) signaling pathway (AID 651751; call rule not given here; note: 0% is about no effect). As to conditions: rPXR reporter cells, luciferase (One-Glo), 24 h.
The nature of assay [15]: qHTS assay for small molecule activators of the human pregnane X receptor (PXR) signaling pathway (AID 720659; call rule not given here; note: 0% is about no effect). The note with it: DPX-2 HepG2 CYP3A4-luciferase, 24 h; series mostly up to 92.3 µM.
Assay [16] has as its target Vitamin D3 receptor (Homo sapiens) (UniProt P11473). Put plainly: qHTS assay for small molecule antagonists of vitamin D receptor signaling (AID 588541; calls by dose curve;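 note: receptor activated by calcitriol during compound treatment; % is set by controls: 0 for no effect and ±100 for the full control effect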). As to conditions: HEK293T VDR-UAS-bla, beta-lactamase ratio, antagonist mode; series mostly up to 76.7 µM. In outline:
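VDR-UAS-bla HEK293T cells in 2% charcoal-stripped FBS were stimulated with 1-alpha,25-dihydroxyvitamin D3 (3 nM final) plus compound for 16 h at 37 C. The beta-lactamase CCF4 readout was normalized to 50 nM agonist and DMSO, and Hill fits gave IC50.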

The nature of assay [17]: qHTS assay for small molecule activators of the p53 signaling pathway (AID 651743; active = well fitted activation curve with a large enough effect in the signal ratio, not every such curve was filed as active; the % refers to the signal ratio; note: % of control where 0% means no effect). As to conditions: HCT-116 p53RE-bla, beta-lactamase FRET ratio, 16 h; activation: stronger effect = higher value. A digest of the protocol: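 Reporter: beta-lactamase driven by p53 response elements, stably integrated in HCT-116 cells. Cells seeded at 4,000/well, 5 h preincubation, compound (DMSO) 16 h at 37 C; B/G FRET substrate 2 h RT; fluorescence intensity read.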

A short description of assay [18]: qHTS assay for small molecule activators of the nuclear factor-kappa B (NF-kB) signaling pathway (AID 651749; active = well fitted activation curve with a large enough effect in the signal ratio; the % refers to the signal ratio; note: % of control where 0% means no effect). As to conditions: NF-kB-bla ME-180 cells, beta-lactamase FRET ratio, 16 h; activation: stronger effect = higher value. A digest of the protocol:
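NF-kB-bla ME-180 cells, 2,000/well; 23 nL compound or DMSO pinned; 16 hr, 37C/5% CO2; beta-lactamase FRET read-out.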

Assay [19] in a line: qHTS assay for small molecule agonists of the antioxidant response element (ARE) signaling pathway measured by Nrf2-dependant transcriptional activity - cell viability counter screen (AID 720653; active = well fitted curve in the direction sought with a large enough effect in the repeat runs; an effect the other way counts as inactive or inconclusive; note: % is set by controls: 0 for no effect and ±100 for the full control effect). As to conditions: ARE-bla HepG2 viability, CellTiter-Glo ATP luminescence, 16 h; max response: stronger effect = lower value. A digest of the protocol:
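ARE-bla HepG2 cells treated with compounds for 16 h at 37C; this counter screen measures viability as intracellular ATP by CellTiter-Glo luminescence after 30 min at room temperature.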

The target of assay [20] is Vitamin D3 receptor (Homo sapiens) (UniProt P11473). The assay is described as follows: qHTS assay for small molecule agonists of vitamin D receptor signaling (AID 588543; calls by dose curve;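 note: 0% = DMSO basal and 100% = reference agonist control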). The note with it: HEK293T VDR-UAS-bla, beta-lactamase ratio, 16 h; series mostly up to 76.8 µM. A digest of the protocol:
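Agonist-mode beta-lactamase reporter: HEK293T VDR-UAS-bla cells in charcoal-stripped 2% FBS, compound series 16 h 37 C, CCF4 2 h RT. EC50 from Hill fit, scaled against DMSO and 50 nM calcitriol control.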

Inconclusive results are not listed. Active and inactive are the calls of the source. Unless noted, calls come from the whole dose curve; as a rule, active = well fitted curve in the direction sought with a large enough effect; inconclusive = small, poorly fitted or top-dose-only effect, or another doubt; inactive = no such curve, though single readings can be large; an effect the other way counts as inactive or inconclusive.

Chain of Peroxisome proliferator-activated receptor gamma (Homo sapiens) (P37231 whole entry, looked up): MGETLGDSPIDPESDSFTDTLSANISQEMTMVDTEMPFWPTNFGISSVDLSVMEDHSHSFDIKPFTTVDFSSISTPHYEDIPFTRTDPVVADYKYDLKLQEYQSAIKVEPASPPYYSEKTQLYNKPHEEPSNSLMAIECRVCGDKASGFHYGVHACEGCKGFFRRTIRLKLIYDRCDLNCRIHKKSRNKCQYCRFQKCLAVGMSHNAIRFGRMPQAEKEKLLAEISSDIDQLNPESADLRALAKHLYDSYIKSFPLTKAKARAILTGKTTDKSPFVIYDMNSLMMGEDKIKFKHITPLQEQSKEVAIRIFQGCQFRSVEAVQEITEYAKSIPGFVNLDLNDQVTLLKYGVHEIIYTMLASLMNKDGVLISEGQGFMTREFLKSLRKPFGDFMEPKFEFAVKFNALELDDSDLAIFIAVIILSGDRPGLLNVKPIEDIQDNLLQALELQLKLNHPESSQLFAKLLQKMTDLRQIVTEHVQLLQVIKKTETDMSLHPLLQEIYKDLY
Chain of Nuclear receptor subfamily 1 group I member 2 (Rattus norvegicus) (Q9R1A7 whole entry, looked up): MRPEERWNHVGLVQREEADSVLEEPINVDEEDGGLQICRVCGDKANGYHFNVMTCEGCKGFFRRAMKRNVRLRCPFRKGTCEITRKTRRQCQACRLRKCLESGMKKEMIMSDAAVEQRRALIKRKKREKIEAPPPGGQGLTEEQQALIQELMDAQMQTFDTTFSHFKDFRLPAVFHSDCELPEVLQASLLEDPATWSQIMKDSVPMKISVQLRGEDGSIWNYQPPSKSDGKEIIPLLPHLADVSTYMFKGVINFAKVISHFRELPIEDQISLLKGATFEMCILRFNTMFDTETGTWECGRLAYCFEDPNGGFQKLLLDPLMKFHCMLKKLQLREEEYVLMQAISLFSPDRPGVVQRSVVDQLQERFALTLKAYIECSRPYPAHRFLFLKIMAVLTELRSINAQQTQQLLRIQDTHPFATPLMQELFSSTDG
Chain of Retinoic acid receptor RXR-alpha (Homo sapiens) (P19793 whole entry, looked up): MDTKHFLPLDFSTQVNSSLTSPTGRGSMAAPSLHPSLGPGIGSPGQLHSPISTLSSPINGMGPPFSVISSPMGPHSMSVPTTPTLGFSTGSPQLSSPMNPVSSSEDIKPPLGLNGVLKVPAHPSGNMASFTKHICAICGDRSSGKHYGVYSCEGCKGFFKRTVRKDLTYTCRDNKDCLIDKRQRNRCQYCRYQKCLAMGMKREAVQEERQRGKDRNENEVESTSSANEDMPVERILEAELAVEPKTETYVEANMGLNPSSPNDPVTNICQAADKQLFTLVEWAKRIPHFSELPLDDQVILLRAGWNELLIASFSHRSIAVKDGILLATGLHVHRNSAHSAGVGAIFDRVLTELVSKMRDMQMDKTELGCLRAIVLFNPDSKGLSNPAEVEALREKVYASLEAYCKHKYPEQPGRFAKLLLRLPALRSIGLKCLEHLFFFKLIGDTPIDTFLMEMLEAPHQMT
Chain of Thyroid hormone receptor beta (Homo sapiens) (P10828 whole entry, looked up): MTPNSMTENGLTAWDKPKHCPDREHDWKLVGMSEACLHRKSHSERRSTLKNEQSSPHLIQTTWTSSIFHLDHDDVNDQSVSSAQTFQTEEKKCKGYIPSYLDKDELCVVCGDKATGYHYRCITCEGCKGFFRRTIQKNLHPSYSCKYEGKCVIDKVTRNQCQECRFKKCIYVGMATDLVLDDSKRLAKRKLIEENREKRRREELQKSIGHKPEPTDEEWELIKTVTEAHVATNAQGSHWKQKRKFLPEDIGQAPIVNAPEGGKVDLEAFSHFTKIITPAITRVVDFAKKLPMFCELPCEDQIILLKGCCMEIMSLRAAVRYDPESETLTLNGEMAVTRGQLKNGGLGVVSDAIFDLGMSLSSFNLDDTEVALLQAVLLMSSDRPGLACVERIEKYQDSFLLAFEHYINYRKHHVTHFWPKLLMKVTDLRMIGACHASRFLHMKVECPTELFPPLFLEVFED
Chain of Peroxisome proliferator-activated receptor alpha (Homo sapiens) (Q07869 whole entry, looked up, the tested form may be a part): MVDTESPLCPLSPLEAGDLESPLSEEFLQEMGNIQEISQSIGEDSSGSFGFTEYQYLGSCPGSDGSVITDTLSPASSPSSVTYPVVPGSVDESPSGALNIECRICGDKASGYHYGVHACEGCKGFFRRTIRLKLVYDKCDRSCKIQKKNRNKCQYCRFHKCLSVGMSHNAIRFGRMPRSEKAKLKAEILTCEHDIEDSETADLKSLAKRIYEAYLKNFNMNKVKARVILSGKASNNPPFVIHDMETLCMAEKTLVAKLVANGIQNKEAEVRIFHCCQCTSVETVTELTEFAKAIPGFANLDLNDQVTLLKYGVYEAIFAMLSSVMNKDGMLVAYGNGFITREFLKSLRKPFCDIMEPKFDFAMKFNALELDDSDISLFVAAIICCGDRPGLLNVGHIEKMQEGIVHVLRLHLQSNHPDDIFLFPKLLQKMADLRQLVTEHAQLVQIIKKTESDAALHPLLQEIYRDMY
Chain of Vitamin D3 receptor (Homo sapiens) (P11473 whole entry, looked up): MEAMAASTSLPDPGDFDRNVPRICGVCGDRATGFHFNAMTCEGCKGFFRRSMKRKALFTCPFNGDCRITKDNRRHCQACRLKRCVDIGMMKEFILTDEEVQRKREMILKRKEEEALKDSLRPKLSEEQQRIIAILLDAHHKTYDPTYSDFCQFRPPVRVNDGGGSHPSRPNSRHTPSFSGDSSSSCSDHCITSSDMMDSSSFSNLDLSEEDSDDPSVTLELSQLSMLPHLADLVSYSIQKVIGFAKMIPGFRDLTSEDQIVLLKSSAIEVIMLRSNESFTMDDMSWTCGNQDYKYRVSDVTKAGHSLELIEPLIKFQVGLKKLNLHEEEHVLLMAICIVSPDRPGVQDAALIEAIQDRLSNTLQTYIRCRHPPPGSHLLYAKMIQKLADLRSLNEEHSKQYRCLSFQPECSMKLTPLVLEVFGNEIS
Chain of Peroxisome proliferator-activated receptor delta (Homo sapiens) (Q03181 whole entry, looked up): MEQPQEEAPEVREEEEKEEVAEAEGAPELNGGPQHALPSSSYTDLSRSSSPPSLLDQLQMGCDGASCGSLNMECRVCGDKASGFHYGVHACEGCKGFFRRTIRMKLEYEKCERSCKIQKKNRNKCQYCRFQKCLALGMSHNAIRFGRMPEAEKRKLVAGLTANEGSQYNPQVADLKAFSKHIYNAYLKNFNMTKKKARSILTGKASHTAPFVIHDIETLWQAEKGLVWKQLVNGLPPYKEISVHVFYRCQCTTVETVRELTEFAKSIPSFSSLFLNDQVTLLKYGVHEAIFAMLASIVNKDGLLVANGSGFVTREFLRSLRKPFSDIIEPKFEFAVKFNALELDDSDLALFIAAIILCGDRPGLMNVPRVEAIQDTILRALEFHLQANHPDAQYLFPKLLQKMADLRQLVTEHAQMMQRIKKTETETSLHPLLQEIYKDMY

As for `CCCCCCOCCOCCO`, the max response is -32.9% in [1]; -8.61% in assay [4]; -13.6% in [7]; 2.18% (inactive) in [8]; 0.465% (inactive) in [10]; -5.42% (inactive) in assay [12]. Moreover, in assay [14], the max response was -1.74% (inactive). Further, the Potency entry in assay [2], in assay [5], in assay [6], in assay [11] and in [13] was “inactive” each time. Further, the outcome in [3] and in assay [15] was inactive. Further, the activation in [9] is -0.48% (inactive).
For `COCCOCCOCCOC`, the outcome in assay [3] and in assay [15] was inactive. Also, the Potency entry in [16], in assay [5], in assay [6] and in assay [13] was “inactive” in each case. The max response was -14.6% in assay [4]; 0.474% in assay [7]; 2.59% (inactive) in assay [8]; 1.56% (inactive) in [19]; -11.9% (inactive) in [12]; -0.732% (inactive) in assay [14]. Besides, the activation in [17] was 0.451% (inactive); in assay [18], 0.99% (inactive); in assay [9] it was -0.0635% (inactive).
Take `CCCCCCCCCCCCc1ccccc1`: the max response in assay [1] was -16.9%; in [4], -7.45%; in [7], -16.5%; in [8], 3.12% (inactive); in assay [10], -0.756% (inactive); in assay [19], -12.7% (inactive). Besides, the max response in assay [12] was 2.81% (inactive); in assay [14] it was 0.082% (inactive). For the same compound, the Potency result in [2], in [16], in [5] and in assay [11] was “inactive” each time. Besides, the result in assay [3] and in assay [15] was inactive. Moreover, the activation in assay [17] was -0.535% (inactive); in assay [18], 1.6% (inactive).
For the compound `CC(COc1ccc(C(C)(C)C)cc1)OS(=O)OCCCl` (centres undefined), the max response in [1] was 82.6%; in assay [10] it was -2.96% (inactive); in assay [19], -25.1% (inactive); in [12], -26.1% (inactive); in assay [14], -11.7% (inactive). For the same compound, the Potency result in [2], in assay [6] and in assay [13] was “inactive” throughout. Moreover, the outcome in assay [20] was inactive. Moreover, the activation is 8.46% (inactive) in assay [17] and 12.5% (inactive) in [9].
Take `CC(COCC(C)OC(=O)c1ccccc1)OC(=O)c1ccccc1` (centres undefined): the max response in assay [1] was -1.92%; in [7] it was -1.17%; in assay [8], -22% (inactive); in [10] it was 0.577% (inactive); in assay [19] it was -9.83% (inactive). The Potency result in assay [2], in assay [16], in [6] and in assay [11] was “inactive” in each case. In addition, the outcome in [20] and in [15] was inactive. In addition, in [9], the activation was 1.91% (inactive).
